Several values for one entry are separate records, joined by “and”; a condition that tells them apart may be missing. Equal entries are not always repeated. Structures can show the parent of a compound that is named as a salt.
Experiments:
Assay in all cases: cell viability relative to vehicle control; higher = less cytotoxic
Conditions in all cases: 10 µM
K562 = test system: K562
Summary of the method: (§1)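 Four leukaemia lines, as CRISPR-edited mutant clones and isogenic wild-type clones, were tested against Selleck bioactive, kinase and epigenetic probe libraries after removal of identity-inconsistent compounds. Cells were exposed to a single 10 µM dose for 48 h, and CellTiter-Glo luminescence was then read. Viability was calculated relative to the on-plate vehicle control.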

MARIMO = test system: MARIMO
Summary of the method: as §1

MOLM14 = test system: MOLM14
Summary of the method: as §1

OCI-AML2 = test system: OCI-AML2
Summary of the method: as §1

Compound	cell viability (K562; SRSF2 genotype: SRSF2 P95H/wt)	cell viability (K562; SRSF2 genotype: SRSF2 wt/wt) [%]	cell viability (MARIMO; SRSF2 genotype: SRSF2 P95H/wt) [%]	cell viability (MARIMO; SRSF2 genotype: SRSF2 wt/wt) [%]	cell viability (MOLM14; SRSF2 genotype: SRSF2 P95H/wt) [%]	cell viability (MOLM14; SRSF2 genotype: SRSF2 wt/wt) [%]	cell viability (OCI-AML2; SRSF2 genotype: P95H/wt) [%]	cell viability (OCI-AML2; SRSF2 genotype: wt/wt) [%]
CC1=CCC(=C(C)C)C(=O)CC(C)=CCC1 [Germacrone]	110% and 109%	111	107	103	110	106	95.1	101
CCCCOCc1ccc(O)c(OC)c1 [Vanillyl Butyl Ether]	98.9% and 92.9%	101	97.6	106	98.8	101	93.1	109
Nc1c(Br)cc(Br)cc1CN[C@H]1CC[C@H](O)CC1 [Ambroxol HCl]	103% and 109%	105	106	102	101	107	104	101
Cc1cc(=O)[nH]c(=S)[nH]1 [Methylthiouracil]	99.3% and 106%	90.5	96.7	107	99.9	103	95.5	104
C=CC(=O)N1CC(N2CCN(C(=O)CNc3cc(C4(C)CC4)c(Cl)cc3O)CC2)C1	93.9% and 95.2%	97.3	88.9	102	86.1	104	112	108
Cn1cc(/C=C2\C(=O)Nc3cccnc32)c2ccccc21	98% and 98.2%	96.4	91.2	94.3	25.7	22.9	49.4	56.2
CN1CCc2nc(C(=O)N[C@@H]3C[C@@H](C(=O)N(C)C)CC[C@@H]3NC(=O)C(=O)Nc3ccc(Cl)cn3)sc2C1 [Edoxaban]	98.2% and 93.3%	92.5	95.7	102	99.4	95.6	92.9	100
COc1cc(O)c(C(=O)Nc2nc(C(=O)NCCN(C(C)C)C(C)C)cs2)cc1OC [Acotiamide hydrochloride]	93.4% and 91.4%	103	98	98.8	97	98.8	97.1	98.7
Cc1cccc(Nc2ccccc2C(=O)O)c1C [Mefenamic Acid]	98.6% and 99.4%	96.4	103	92.8	94.5	98.5	106	101
CCNC(=O)Nc1ccc(-c2nc3c(c(N4CCOC[C@@H]4C)n2)CCN(C2COC2)C3)cc1	40.5% and 42.9%	39.5	61.5	53.6	37.4	28.8	36.3	33.7
CC(C)NCC(O)c1ccc(O)c(O)c1 (centres undefined) [Isoprenaline hydrochloride]	92.4% and 104%	96.9	98.4	100	89.7	96.5	104	101
O=C(O)c1cc(=O)c2c(OCC(O)COc3cccc4oc(C(=O)O)cc(=O)c34)cccc2o1 [Disodium Cromoglycate]	93.6%	95	94.8	98.5	94	94.4	92.8	99
CC(=O)Oc1ccccc1C(=O)O.CC(=O)Oc1ccccc1C(=O)O.NC(N)=O [Carbasalate Calcium]	105% and 106%	102	104	105	104	103	102	97.8
CC(=O)O[C@]1(C(C)=O)CC[C@H]2[C@@H]3C[C@H](C)C4=CC(=O)CC[C@]4(C)[C@H]3CC[C@@]21C [Medroxyprogesterone acetate]	82.5% and 92.8%	94.7	104	73	112	102	98.5	87.5
Nc1nc(Cl)nc2c1ncn2[C@@H]1O[C@H](CO)[C@@H](O)[C@@H]1F [Clofarabine]	96.7% and 113%	105	11.5	8.77	2.95	0.83	5.47	4.64
CC(C)c1c(-c2ccccc2)nc2c(C#N)c[nH]n2c1=O	105% and 99.3%	108	103	93.5	97.8	98.8	103	101
O=c1cc(CN2CCOCC2)occ1OCCCCCSc1ccnc2cc(C(F)(F)F)ccc12	59.9% and 65.2%	60.1	49.4	37.7	58.9	68.5	27.6	34.3
COc1nc(C)cnc1NS(=O)(=O)c1cccnc1-c1ccc(-c2nnco2)cc1 [Zibotentan (ZD4054)]	98.4% and 103%	98.4	99	97.6	100	97.5	102	105
Oc1ccc(OC2CCCCO2)cc1 (centres undefined) [Deoxyarbutin]	104% and 99.3%	105	84.6	93.3	83.3	81.9	87.4	83.2
CC(=O)N[C@@H](CC(C)C)C(=O)N[C@@H](CC(C)C)C(=O)N[C@H](C=O)CCCNC(=N)N [Leupeptin Hemisulfate]	94.1% and 83.4%	86.2	90.8	97.3	85.8	90.1	97.4	97.7
CCCCCCCCCCCCCC(=O)OCC(COC(=O)CCCCCCCCCCCCC)OC(=O)CCCCCCCCCCCCC [Tritetradecanoin]	107% and 104%	103	100	107	101	102	102	107
NC(=O)Cc1cccc(C(=O)c2ccccc2)c1N [Nepafenac]	96.5% and 95.7%	91.7	93.8	93.8	95.4	96.5	87.7	92.4

Compound	cell viability (K562; SRSF2 genotype: SRSF2 P95H/wt)	cell viability (K562; SRSF2 genotype: SRSF2 wt/wt) [%]	cell viability (MARIMO; SRSF2 genotype: SRSF2 P95H/wt) [%]	cell viability (MARIMO; SRSF2 genotype: SRSF2 wt/wt) [%]	cell viability (MOLM14; SRSF2 genotype: SRSF2 P95H/wt) [%]	cell viability (MOLM14; SRSF2 genotype: SRSF2 wt/wt) [%]	cell viability (OCI-AML2; SRSF2 genotype: P95H/wt) [%]	cell viability (OCI-AML2; SRSF2 genotype: wt/wt) [%]
C=CC(=O)Nc1cccc(Nc2nc(Nc3ccc(N4CCN(C(C)=O)CC4)cc3OC)ncc2C(F)(F)F)c1 [Rociletinib (CO-1686, AVL-301)]	54.5% and 77.9%	68.3	34.9	29.4	6.76	11.9	10.2	19
CCOC(=O)[C@H](CCc1ccccc1)N[C@@H](C)C(=O)N1CCC[C@H]1C(=O)O [Enalapril maleate (Vasotec)]	106% and 100%	106	99.6	111	112	103	94.2	97.8
CC(C)=CCC/C(C)=C/Cc1c(O)c(CC=C(C)C)c2c(c1O)C(=O)C1=C[C@@H]3C[C@H]4C(C)(C)O[C@@](C/C=C(/C)C(=O)O)(C3=O)[C@@]14O2 [Gambogenic acid]	1.97% and 1.06%	1.12	0.46	0.68	0.23	0.27	0.27	0.82
O=C(O)CCC(=O)Nc1ccc(Br)cn1 [Bikinin]	100% and 97.8%	106	104	104	102	106	102	99.7
CCCN(CCc1cccs1)[C@H]1CCc2c(O)cccc2C1 [Rotigotine]	99.3% and 105%	104	89.7	105	93.8	101	107	92.3
CN1CCN(c2ccc(C(=O)Nc3n[nH]c4ccc(Cc5cc(F)cc(F)c5)cc34)c(NC3CCOCC3)c2)CC1 [Entrectinib (RXDX-101)]	0.53% and 0.51%	0.41	0.56	2.11	0.29	0.28	0.22	0.35
CNC1CCCN(c2c(F)cc3c(=O)c(C(=O)O)cn(C4CC4)c3c2OC)C1 (centres undefined) [Balofloxacin]	104% and 108%	105	107	105	107	109	106	94.3
CNC1CCC(N(Cc2cccc(-c3ccncc3)c2)C(=O)c2sc3ccccc3c2Cl)CC1 (centres undefined) [Smoothened Agonist (SAG) HCl]	18.8% and 30.6%	29.8	53.8	51.4	36.6	48.6	3.18	26.1
CC(C(=O)O)C(=O)O [Methylmalonate]	102%	100	98.2	110	97	103	90.5	107
Nc1nc(F)nc2c1ncn2[C@@H]1O[C@H](CO)[C@@H](O)[C@@H]1O [Fludarabine (Fludara)]	102% and 107%	100	64.5	77.6	65.7	82.8	4.58	5.52
Cc1cc2c(F)c(Oc3ncnn4cc(OC[C@@H](C)OC(=O)[C@H](C)N)c(C)c34)ccc2[nH]1	89.4% and 85.9%	82	93.5	104	82	87.4	78.8	81.5
CCCOC(=O)c1ccc(O)cc1 [Propylparaben]	96.5% and 97.2%	101	91.3	107	98.9	105	95.6	90.1
O=C(O)CCCCC(CCSCc1ccccc1)SCc1ccccc1 (centres undefined)	106% and 104%	100	99.6	111	100	103	94.6	112
Clc1ccc(COC(Cn2ccnc2)c2ccc(Cl)cc2Cl)c(Cl)c1 (centres undefined) [Miconazole (Monistat)]	65.6% and 81%	62.2	61.1	73	67.2	54.8	65.5	54.4
c1cn2cc(-c3ccc4cn[nH]c4c3)nc(Nc3ccc(N4CCOCC4)cc3)c2n1 [Entospletinib (GS-9973)]	89.8% and 84.7%	95.7	89.5	89.9	79	95.6	92.5	85.6
CC[C@@H](CO)NCCN[C@@H](CC)CO [Ethambutol HCl]	99.5% and 99.3%	98.7	99.4	112	100	102	104	107
CS(=O)(=O)N1CCN(Cc2cc3nc(-c4cccc5[nH]ncc45)nc(N4CCOCC4)c3s2)CC1 [Pictilisib (GDC-0941)]	88.3% and 97.1%	94.5	64.3	57.8	55.9	64.6	48.5	55
COC(=O)c1cc(OC)c2c(c1-c1c(C(=O)OC)cc(OC)c3c1OCO3)OCO2 [Bifendate]	109%	98.7	101	101	99.3	101	106	94.3
Oc1c(F)cc(-c2cnccc2-c2ccc(N3CCOCC3)cc2)cc1F	101% and 106%	105	97.5	92.6	75.5	104	120	103
O=C(O)c1ccc2c3c1cccc3c(=O)n1c3ccccc3nc21	104% and 102%	102	107	106	96.6	99.9	104	97.5
C[n+]1ccccc1C=NO [Pralidoxime Iodide]	106% and 98.4%	111	101	105	99.2	106	105	118

Source: the supplement of paper PMC10981050
